Reference: ChEMBL document CHEMBL3988442, “University of Dundee, Small-Polar-MMV Screening Library” (2021)
Out of some 85,000 compounds screened, about 440 (0.52%) showed an effect of 50% or more. What follows is part of a selection rich in strong results, with near analogues and random picks from the rest.

Test: In vitro enzyme assay to detect hydrolysis of chlorophenol red-beta-D-[…] directly proportional to the number of Toxoplasma stably expressing beta-galactosidase
Type: functional, organism-based, Toxoplasma gondii
Parameters: scale not given: in the data most compounds retested in dose-response had high values

| SMILES | Percent Effect (50 µM) | Percent Effect (10 µM) |
| --- | --- | --- |
| O=C(NCCO)Nc1nc2ccccc2s1 | 9.255% | – |
| COCCNc1cc(C)nn2cnnc12 | – | 70.24% |
| OC1CCCN(CCOc2ccccc2)C1 (configuration not stated) | 1.087% | – |
| NC(=O)C1(O)CCN(Cc2nc(C3CCCC3)no2)C1 (configuration not stated) | -5.906% | – |
| CNCc1ccc(N)nc1 | 63.11% | – |
| O=C(Cn1cc(Br)ccc1=O)NCC1CCOC1 (configuration not stated) | -15.74% | – |
| CN(C)S(=O)(=O)N1CCCC1c1ccsc1 (configuration not stated) | 2.745% | – |
| Cn1ncc2c(N3CCS(=O)(=O)CC3)nc(-c3cccnc3)nc21 | – | 6.498% |
| COc1ccc2ccccc2c1CNCC1CCS(=O)(=O)C1.Cl (configuration not stated) | – | -11.16% |
| COc1ccc(CN(C)C(=O)C2CC2)cc1F | 5.333% | – |
| CCc1nnsc1C(=O)N1CCc2sccc2C1 | -20.28% | – |
| COc1ccc(C(C)N(C)Cc2c(C(C)(C)C)[nH]c3ncccc23)cc1 (configuration not stated) | – | -0.9197% |
| C=C(C)CNc1nc2nonc2nc1NCCOC | 14.38% | – |
| Cc1cc(S(=O)(=O)N[C@@H]2CCOC[C@H]2O)n(C)n1 | 15.92% | – |
| CC(=O)c1ccc(OCC(O)Cn2ccnc2)cc1 (configuration not stated) | 57.01% | – |
| NC(=O)c1cccc(CN2CCc3c(ncn3C3CC3)C2)c1 | – | 83.44% |
| CC(=O)Nc1ncc(Br)s1 | 8.521% | – |
| NC(=O)COc1ccc(CNCCn2cccn2)cc1 | 11.26% | – |
| NC(=O)C[C@@H](N)c1ccc(Cl)cc1 | 0.4297% | – |
| CCC(C)(NCc1cc(F)ccc1F)C(N)=O (configuration not stated) | -22.31% | – |
| COc1cc(CN)cc(Br)c1OC | 0.1756% | – |
| CSCC(CCO)NC(=O)c1cc(F)ccc1O (configuration not stated) | 96.99% | – |
| CCOc1ncccc1C(=O)N1CCC(COC)C1 (configuration not stated) | -5.58% | – |
| COCCCOc1cc(C)ccc1CN | -20.96% | – |

| SMILES | Percent Effect (50 µM) | Percent Effect (10 µM) |
| --- | --- | --- |
| NC1CCN(c2ccc(C(F)(F)F)cn2)CC1 | 7.702% | – |
| CCS(=O)(=O)NCCNCc1ccc(Cl)cc1F | -9.661% | – |
| COc1cc2cc(C(=O)NCCC(=O)O)n(C)c2c(OC)c1OC | – | 74.68% |
| CC(NC(=O)c1ccc(Cl)cc1)c1nnc(SCC(=O)O)n1C (configuration not stated) | – | 78.32% |
| Cc1nnc(SCC(=O)C(C)(C)C)[nH]1 | 12.7% | – |
| O=C(OCC(F)(F)F)c1cccnc1 | -11.21% | – |
| N#Cc1cc(F)c(S(=O)(=O)NCCN)c(F)c1 | -7.913% | – |
| Cc1c(S(=O)(=O)NC2CC2)cc2c(C)cc(=O)n3c2c1CCC3 | – | 69.29% |
| CN(CC1CCOCC1)C(=O)c1ccc(CN)cc1 | 0.3864% | – |
| CCn1c(NCc2ccccn2)nc2c(C)nn(C)c2c1=O | – | 61.62% |
| CCN(CC)C(=O)C(C)NC(=O)c1cc(C#N)c[nH]1 (configuration not stated) | -1.389% | – |
| CCSc1ccc(C(=O)NCCc2nnc[nH]2)cn1 | 5.402% | – |
| COCCC1CN(C(=O)c2ccc(C)c(F)c2)CCO1 (configuration not stated) | -2.005% | – |
| CCS(=O)(=O)NCCCN(C)C1CCSC1 (configuration not stated) | -2.223% | – |
| Oc1cc(C2CCCCN2Cc2cccs2)nc(-c2ccncc2)n1 (configuration not stated) | – | -14.06% |
| CCN(CC)Cc1nnnn1-c1ccccc1 | 68.75% | – |
| CC1Sc2ccc(C(=O)N(C)C)cc2NC1=O (configuration not stated) | -6.489% | – |
| Cc1cc(C(=O)Nc2cnn(CC(F)(F)F)c2)nc(N2CCOCC2)n1 | – | 69.43% |
| CNCC(=O)Nc1cc(Cl)c(OCCOC)c(Cl)c1 | -0.6689% | – |
| COc1c(CNC2CCOc3c(Cl)cccc32)c(C)nn1C.Cl (configuration not stated) | – | -5.172% |
| O=C(NCc1ccc2c(c1)OCO2)N1CCCCC1 | -4.35% | – |
| CCCn1nc2c(cc1=O)CN(c1ncnc3sccc13)CC2 | – | 8.636% |
| COCCNC(=O)CCC1CCN(CCCSC)CC1 | 11.51% | – |
| Cc1cc(C)n(CC2CCCN2CCS(C)(=O)=O)n1 (configuration not stated) | – | -2.075% |

| SMILES | Percent Effect (50 µM) | Percent Effect (10 µM) |
| --- | --- | --- |
| CN(C1CCCCC1)S(=O)(=O)N1CCNCC1 | 5.411% | – |
| CS(=O)(=O)N1CCN(C(=O)c2cnn3c2OCCC3)CC1 | – | -9.448% |
| CC1(C)CC(n2cccn2)C(C)(C)O1 (configuration not stated) | 95.21% | – |
| Cl.c1csc(-c2noc(C3CNC3)n2)c1 | – | 42.66% |
| O=C(CCN1C(=O)CCC1=O)Nc1ccc(F)cc1 | 6.107% | – |
| Cc1ccoc1C(=O)NC1CCN(Cc2cccc3ccccc23)CC1 | – | 53.31% |
| COc1ccccc1Nc1nc2c(C)nn(C)c2c(=O)n1C | – | 9.981% |
| CNc1nnc(SCc2ncc(C)o2)s1 | -1.305% | – |
| Cc1cc(CN)sc1C | 12.43% | – |
| CC(C)c1ccc(C(CN)N2CCc3sccc3C2)cc1 (configuration not stated) | – | 87.38% |
| Cc1ccc(C(=O)Nc2c(C(=O)N(C)C)nn(C)c2C)cc1 | – | 18.52% |
| NC(c1ccccc1)C1(CO)CCC1 (configuration not stated) | 8.034% | – |
| Cc1cccc(CN(CCO)Cc2nccn2C)n1 | 18.88% | – |
| C[C@@H]1CNC[C@H]1c1nc(-c2ccncc2)no1 | 1.432% | – |
| OC1CCN(c2ccnc(NCCN3CCc4ccccc4C3)n2)C1 (configuration not stated) | – | -7.659% |
| CC1(C)CNC(=O)c2nc(CCN3CCCC3)[nH]c2C1 | -0.3782% | – |
| CSc1ccc(CN2C[C@@H]3CC[C@@](O)(c4ccc(C)cn4)[C@@H]3C2)cc1 | – | 14.14% |
| COc1ccc(Cl)cc1CNCCSc1nnnn1C | -8.775% | – |
| CN1CCCC1CCSCC(=O)Nc1ccccn1 (configuration not stated) | 5.261% | – |
| CCNS(=O)(=O)c1csc(C(=O)Nc2cc(C)on2)c1 | 60.53% | – |
| CCCc1nc2c(c(C)c(C)n2Cc2cccnc2)c(N)c1CC | – | 33.67% |
| CC(=O)Nc1ncc(S(=O)(=O)Nc2cccc(C)c2)s1 | – | 60.94% |
| COCCOCC(=O)Nc1ccnn1-c1ccc(Cl)cc1 | – | 0.922% |
| CCC(C)NCCOC (configuration not stated) | -11.32% | – |

| SMILES | Percent Effect (50 µM) | Percent Effect (10 µM) |
| --- | --- | --- |
| O[C@@H]1CN(c2nc3ccccc3o2)CC[C@H]1c1ccc2c(c1)OCO2 | – | 30.32% |
| Cc1cc(C(=O)NCCc2noc(C3CC3)n2)[nH]n1 | 12.77% | – |
| CCc1ccccc1NC(=O)C1=NN(C)C(=O)CC1 | 53.5% | – |
| O=C(NCc1cn2ccccc2n1)c1ccc(=O)oc1 | -17.09% | – |
| Nc1nc(N)nc(CN2CCCC2c2cccs2)n1 (configuration not stated) | 61.8% | – |
| CCCc1cc(=O)[nH]c(-n2nc(-c3cccs3)cc2N)n1 | – | 36.6% |
| NC(=O)c1ccc(CNC2CC2)c(F)c1 | -8.127% | – |
| COc1cc(NC(=O)CCN2CC(O)C2)cc(OC)c1 | -10.62% | – |
| CCn1nc(C)c2nc(C)nc(NCCc3ccccc3)c21 | – | 19.6% |
| OCc1ccccc1CC1CCNCC1 | 2.025% | – |
| CNS(=O)(=O)c1ncccc1N | -16.66% | – |
| CCNC(=O)C(C)N (configuration not stated) | -4.292% | – |
| CC(C)N(CC(N)=O)CC(=O)NCCc1cccs1 | 12.36% | – |
| O=C(CN1CC(c2nc(C3CC3)no2)C1)N1CCOCC1.O=C(O)C(=O)O | – | 76.44% |
| CC(Nc1ncnc2c1cnn2C)c1ccncc1 (configuration not stated) | 10.45% | – |
| Cc1ccc(CN2Cc3nnn(C)c3C(COCC(=O)N(C)C)C2)s1.O=C(O)C(F)(F)F (configuration not stated) | – | -13.89% |
| Cn1ncc(C(=O)N2CCN(C(=O)c3ccco3)CC2)c1Cl | – | 75.62% |
| O=C(c1cc(Cl)ccc1O)N1CCOCC1 | 6.297% | – |
| Cc1cn2c(n1)C(CNCc1cccc3c1OCO3)CCC2 (configuration not stated) | – | 1.818% |
| CCN(Cc1nonc1C)C(=O)c1ccc(Br)o1 | – | -1.469% |
| Cc1ccc2[nH]c(CN3CCC(O)C3)cc(=O)c2c1 (configuration not stated) | -10.62% | – |
| O=C(O)C(F)(F)F.O=C(O)C(F)(F)F.c1ccc(CCN2CCn3cc(Cn4cccn4)nc3C2)cc1 | – | -2.685% |
| O=C(NC1CC1)C1CCCN1c1ccc2nnnn2n1 (configuration not stated) | 14.68% | – |
| C[S+]([O-])c1nncn1Cc1cccc2cccnc12 (configuration not stated) | -6.749% | – |

| SMILES | Percent Effect (50 µM) | Percent Effect (10 µM) |
| --- | --- | --- |
| COc1ccc(N2Cc3nc(N4CCCC4)ncc3C2=O)cc1Cl | – | -14.31% |
| CC1(CCNC(=O)c2ccon2)OCCO1 | 9.96% | – |
| Cc1cc(C)nc(NC(=O)NC2CCC(O)CC2)c1 (configuration not stated) | 31.49% | – |
| CCCc1nc(N2CCC(C)CC2)c2c(n1)c(C)nn2CC | – | 25.59% |
| CCOc1ccc(NC(=O)NC2CCS(=O)(=O)C2)cc1 (configuration not stated) | 3.188% | – |
| COc1cccc(-c2cccc(N3CCC(N[C@@H]4CCOC4)CC3)c2)c1 | – | 25.91% |
| O=C(CC1CC1)N1CCC2(CC1)CN(c1cccnc1)C(=O)CO2.O=C(O)C(F)(F)F | – | -21.74% |
| CCc1ccc(-c2cc(C(F)(F)F)nc(N3CCC(N)CC3)n2)cc1 | – | 99.66% |
| CC(C(=O)Nc1nccs1)N1CCc2nn(C)c(=O)cc2C1 (configuration not stated) | – | 7.43% |
| Cc1csc(N2CCN(C(=O)c3ccc(C)s3)CC2)n1 | – | -15.38% |
| Cn1ccc2ccc(NS(=O)(=O)C3CC3)cc2c1=O | 65.83% | – |
| NCC(=O)Nc1cc(C(F)(F)F)c[nH]c1=O | -2.166% | – |
| CC(Cc1ccco1)NS(=O)(=O)N1CCOCC1 (configuration not stated) | 99.87% | – |
| CC1c2ncc(COc3cccnc3)n2CCN1C(=O)Cc1ccco1.O=C(O)C(F)(F)F (configuration not stated) | – | -0.5977% |
| CC(O)c1cccc(Nc2nc(NCCO)c3ccccc3n2)c1 (configuration not stated) | – | 12.45% |
| O=S1(=O)CCC(NC2CCNCC2)C1 (configuration not stated) | 0.6188% | – |
| O=C1CC[C@@H](CO)N1 | -0.2195% | – |
| Cc1cc(CNc2ncnc3c2cnn3C)on1 | -29.33% | – |
| OCC1(O)CCN(Cc2cc3ccccc3s2)C1 (configuration not stated) | 15.65% | – |
| CN(Cc1noc(C2CC2)n1)C1CCN(Cc2ccc(F)c(F)c2)C1 (configuration not stated) | – | 1.098% |
| Cn1nccc1CCC(=O)NCC[C@@H]1CCCN1 | 2.008% | – |
